# The list is not random: actives were taken first. Their share in the collection is about 3.5%.
# FBW7 activator: activators of human E3 ligase FBW7; Q969H0; AlphaScreen FBW7–phospho-cyclin E peptide binding, activator screen; normalized activity (activation), % at 26.1 µM; 650,000 tested, 0.13% active; in the data active = normalized activity above about 1.9%;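 also: purified mutant Fbw7 with reduced substrate affinity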
# TEAD-YAP inh: TEAD-YAP interaction inhibition. HEK-TIYL cells, TEAD-Gal4/YAP UAS-luciferase luminescence. inhibition, % at 9.12 µM. 640,000 tested, 1.4% active. AID 1259422; in the data active = inhibition above about 32%
# MITF primary: inhibitors of human MITF | O75030 | AlphaScreen MITF homodimerization, bead proximity signal | inhibition, % at 2.6 µM | 650,000 tested, 0.91% active | AID 1259374; in the data active = inhibition above about 50%
# Target sequence (O75030 whole entry, looked up): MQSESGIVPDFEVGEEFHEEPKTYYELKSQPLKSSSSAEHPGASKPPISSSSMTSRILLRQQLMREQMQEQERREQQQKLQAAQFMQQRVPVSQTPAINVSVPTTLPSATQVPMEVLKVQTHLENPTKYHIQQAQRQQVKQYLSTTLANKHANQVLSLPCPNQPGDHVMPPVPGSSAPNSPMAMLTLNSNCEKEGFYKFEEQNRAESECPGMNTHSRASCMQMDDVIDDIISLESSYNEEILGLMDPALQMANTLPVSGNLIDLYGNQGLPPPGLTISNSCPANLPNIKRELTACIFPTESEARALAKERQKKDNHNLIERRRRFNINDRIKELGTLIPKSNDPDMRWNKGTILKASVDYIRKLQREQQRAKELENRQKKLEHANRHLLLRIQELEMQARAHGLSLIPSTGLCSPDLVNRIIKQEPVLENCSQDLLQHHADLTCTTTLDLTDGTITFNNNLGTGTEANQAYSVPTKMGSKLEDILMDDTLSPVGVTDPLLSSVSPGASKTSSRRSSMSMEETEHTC
# GPR151 ag: activators of human GPR151. PathHunter beta-arrestin GPR151 cells, luminescence. activation, % at 11.2 µM. 650,000 tested, 1% active; in the data active = activation above about 4.9%
# Numbers stand for hits; – = inactive; · = no result given.
SMILES,FBW7 activator,TEAD-YAP inh,MITF primary,GPR151 ag
O=C(C1CCN(Cc2ccccc2O)CC1)N1CCCCC1,–,–,52,–
CCOC(=O)c1c(NC(=O)c2cc3ccccc3oc2=O)sc2c1CC(C)(C)OC2,–,–,–,–
NC(=O)c1sc2nc3c(cc2c1N)C(=O)CCC3,–,–,–,–
Cc1nn2c(N)c(-c3ccccc3)cnc2c1-c1ccc(Cl)cc1,–,33,–,–
COc1ccc(CNc2c(C)c(C)nc3ncnn23)cc1,–,–,–,–
O=S(=O)(CCOc1ccccc1)Nc1ccc2c(c1)Cc1ccccc1-2,–,–,–,–
CCCOc1ccc(NC(=O)CC2C(=O)N(C)C(=S)N2CCNC(C)=O)cc1 (configuration not stated),–,–,–,–
O=C(Nc1ccc(-n2cccn2)cc1)C1CCN(Cc2nc3c(s2)CCCC3)CC1,–,38,–,–
O=C(c1ccc2c(c1)CCO2)N1CCC2(CC1)OCc1ccccc1O2,–,–,–,–
C/C(CC(C)C)=N\NC(=O)c1cccc(O)c1,–,40,–,–
O=C(CCN1C(=O)c2ccccc2C1=O)Nc1ccc(Br)cc1,–,–,–,–
CCN(CC)S(=O)(=O)c1ccc(-c2csc(=Nc3ccc(F)cc3)n2CCCO)cc1,–,39,–,–
COc1ccccc1C(NC(=O)C(C)C)c1ccc2cccnc2c1O (configuration not stated),–,73,–,–
COc1ccc(-c2cn3c4c(=O)n(C)c(=O)n(C)c4nc3n2-c2cccc(C(F)(F)F)c2)cc1,–,–,–,–
CN(C)c1ccc(-c2nc3ccccc3n2C)cc1,–,93,–,–
Fc1cccc(Cl)c1COc1ccc(-c2nc(-c3ccccc3)c(-c3ccccc3)[nH]2)cc1,–,–,–,–
O=S(=O)(NCC1CCCO1)c1ccc(Cc2ccc(S(=O)(=O)NCC3CCCO3)cc2)cc1 (configuration not stated),–,43,–,–
Cc1ccc2nc3sc(C(=O)Nc4c(C)[nH]c(=O)[nH]c4=O)c(N)c3cc2c1,–,–,–,–
c1ccc(OCCNc2cc(Oc3ccccc3)ncn2)cc1,–,–,–,–
C=CCn1c(C)cc(C2=NNC(=Nc3ccccc3)SC2)c1C,–,–,–,–
COc1cc(Nc2cc(Nc3ccccn3)ncn2)cc(OC)c1OC,–,–,–,–
CC(C)n1cnc2c(Nc3ccc4c(c3)OCO4)nc(Nc3nccc4ccccc34)nc21,–,36,–,–
CN1CCN(C(c2ccncc2)c2ccc3cccnc3c2O)CC1 (configuration not stated),–,–,70.2,–
O=C(CCS(=O)(=O)c1ccccc1)Nc1c(F)cccc1F,–,–,–,–
O=C(N/N=C/c1ccccc1)C1COc2ccccc2O1 (configuration not stated),–,37.3,–,–
SMILES,FBW7 activator,TEAD-YAP inh,MITF primary,GPR151 ag
COc1ccc(C2CC(C(F)(F)F)n3nc(C(=O)NCc4ccccc4Cl)cc3N2)cc1OC (configuration not stated),–,–,–,–
COc1ccc(C)cc1-n1c(C)cc(/C=C2/C(=N)N3C=CSC3=NC2=O)c1C,–,51,–,–
c1ccc(-c2ncn(-c3ccc(Nc4nccc(-c5cccc(N6CCOCC6)c5)n4)cc3)n2)nc1,–,80,–,–
COc1cccc(OCC(=O)NCc2ccccn2)c1,–,–,–,–
CCN(CC)C(=O)C1CCCN(c2nc3c(Nc4ccc(NC(C)=O)cc4)ncnc3n2C(C)C)C1 (configuration not stated),–,–,–,–
COc1cc2[nH]c(=O)c(C(=O)Nc3cccc(C)c3C)c(O)c2cc1OC,–,–,–,–
CN1CCC(N(C)Cc2cccc(C(F)(F)F)c2)CC1,–,–,–,–
CC(=O)OC12CO[C@@H]1C[C@H](O)[C@@]1(C)C(=O)[C@H](O)C3=C(C)[C@@H](OC(=O)[C@H](O)[C@@H](NC(=O)OC(C)(C)C)c4ccccc4)CC(O)([C@@H](OC(=O)c4ccccc4)[C@H]21)C3(C)C (some centres not stated),–,51,–,–
CCCCn1c(=S)[nH]c2ccccc21,2.0,–,–,–
CC(=O)Nc1ccc(-c2csc(Nc3ccccc3Br)n2)cc1,–,–,–,–
CCCN(CCC)S(=O)(=O)c1ccc(C(=O)OCC(=O)c2ccccc2)cc1,–,–,–,–
CC(C)n1c(NCCCN2CCCC2=O)nc2c(Nc3ccccc3)ncnc21,–,35.4,–,–
Cc1ccc(-n2c(SCc3cc(=O)n4ccccc4n3)nc3[nH]ncc3c2=O)cc1Cl,–,33,–,–
COc1ccc(-c2ccc(C(C)=O)cc2)cc1,–,–,–,–
Nc1ccccc1C(=O)N1CCC(c2nc(-c3cnccn3)no2)CC1,–,–,–,–
Fc1cccc(-c2cnc3c(Nc4ccc5[nH]ccc5c4)nccn23)c1,–,–,–,–
O=C(Cc1ccc([N+](=O)[O-])cc1)Nc1ccc2c(c1)oc1ccccc12,–,–,–,–
Cc1ccc(S(=O)(=O)N(CC(=O)NCc2ccco2)c2cccc(Cl)c2)cc1,–,–,–,–
O=C1NC2(CCCc3ccccc32)C(=O)N1CN1CCc2ccccc2C1 (configuration not stated),–,–,–,–
CCC(=O)N1CCCc2ccc(NC(=O)NCc3cccc4ccccc34)cc21,14,–,–,–
O=C(Nc1nc2ccccc2s1)c1ccccc1F,–,87,–,–
CCOC(=O)N1CCN(C(=O)C2CCN(c3nc4ccc(CC)cc4s3)CC2)CC1,–,–,–,–
CCc1ccc(NS(=O)(=O)c2ccc3[nH]cc(C(=O)N4CCCCC4)c(=O)c3c2)cc1,–,–,–,–
Oc1c(C(Nc2ccccc2)c2ccccn2)ccc2cccnc12 (configuration not stated),–,–,94,–
Cc1ccc2c(C)nc(N3CCCC(C(=O)N(C)C(C)C)C3)nc2c1 (configuration not stated),–,–,–,–
SMILES,FBW7 activator,TEAD-YAP inh,MITF primary,GPR151 ag
O=C(c1n[nH]c2ccccc12)N1CCN(c2ccccc2F)CC1,–,–,–,–
COc1ccc(-n2ncc3c(N4CCN(c5ccccc5)CC4)ncnc32)cc1,–,–,–,–
CCN1C(=O)/C(=C\c2cc(C)n(-c3ccc(OC)cc3)c2C)C(C(=O)OC)=C1C,–,–,75.8,–
CCN1/C(=C/C(C)=C/c2sc3ccccc3[n+]2CCO)Sc2ccccc21,–,39,–,–
CC1CCN(CCCC(=O)c2ccc(F)cc2)CC1,–,–,–,–
O=C(Nc1cccc(O)c1)c1cc(-c2ccc(F)cc2)on1,–,89,–,–
C/C(=N/N1CCN(C)CC1)c1c(C(F)(F)F)[nH]n(-c2nc3ccccc3s2)c1=O,–,49,–,–
CCn1cc(/C=C/C(=O)c2ccc(O)cc2)c(C)n1,–,86,–,–
CCN(CC)c1ccc2c(C)c(Cl)c(=O)oc2c1,5.8,–,–,–
CC(C)CCNC(=O)C1CCCN(S(=O)(=O)c2ccc3c(c2)oc(=O)n3C)C1 (configuration not stated),–,–,–,–
Cc1nc2ccccn2c1-c1csc(Nc2ccc(Br)cc2Br)n1,–,55,–,–
COc1cccc(/C=N/Nc2ccc([N+](=O)[O-])cn2)c1O,8.6,66,–,–
CCc1nnc(NC(=O)CN2CCN(c3ccc(C(C)=O)cc3)CC2)s1,–,31.9,–,–
COCCn1c(=NC(=O)c2cccc(F)c2)sc2cc([N+](=O)[O-])ccc21,–,–,–,–
O=C(Nc1noc2ncccc12)c1ccccc1F,–,83,–,–
Cc1nn(C)c(C)c1CNC(=O)c1ccc(CN2CCC(Cc3ccccc3)CC2)[nH]c1=O,–,–,–,–
Cc1cccc(C(=O)Nc2ncc([N+](=O)[O-])s2)c1,–,54.6,–,–
COc1ccc(CCNc2cc(C)nc(Oc3ccccc3)n2)cc1,–,35,–,–
